Consider 88 compounds from ChEMBL document CHEMBL3988442, “University of Dundee, Small-Polar-MMV Screening Library” (2021).

“And” between values parts separate entries of the source, which are not always exact repeats. Identical values can stand only once. In all, about 34,000 compounds went through this assay and about 290 (0.85%) showed an effect of 50% or more. This is one part of a sample in which strong results are shown more often than they occur.

The assay has as its system Plasmodium falciparum. In words: Plasmodium falciparum sporozoite viability assay. In kind it is functional, organism-based. Also noted: scale not given: in the data most compounds retested in dose-response had high values.

For the compound `CSCc1cc(F)ccc1CNC(=O)N1CCOCC1`, the “Percent Effect” value is reported as 1.579%.

As for `O=C(NCCc1cc(N2CCOCC2)nc(NC2CC2)n1)C1CCCO1` (stereo not drawn), the “Percent Effect” value was 11.42%.

Regarding `Cc1cc(C)c(S(=O)(=O)NCCC(=O)NCc2ccoc2)c(C)c1`, the “Percent Effect” value was -16.91%.

As to `CN[C@@H]1CCC[C@@H](Oc2ccccc2Oc2ccc(C)cc2)[C@@H]1O`, the “Percent Effect” value turned out to be 14.14%.

Consider `OC1CCN(c2ccccc2NCc2nc(-c3cccs3)no2)CC1`, for which the “Percent Effect” value (10 mM as filed; unlikely as a test dose) was 22.91% and 47.25% and 30.27%.

Consider `Cl.Cn1ncc2c1CCCC2NCc1cc(Br)cs1` (stereo not drawn), for which, where the note is “10 mM as filed; unlikely as a test dose”, the “Percent Effect” value is 6.252% and 7.152% and 13.18%.

As to `COc1ccc(NC(=O)NC(C)c2nc[nH]n2)cc1` (stereo not drawn), under “10 mM as filed; unlikely as a test dose”, the “Percent Effect” value was -24.45% and -7.709% and -11.14%.

In the case of `CC(=O)Nc1nc(C(=O)N2CCCC(n3cncn3)C2)cs1` (stereo not drawn), the “Percent Effect” value (10 mM as filed; unlikely as a test dose) is 82.11% and 81.18% and 79.89%.

As to `Cc1cc(C(F)(F)F)n2nc(C3CCN(S(C)(=O)=O)CC3)cc2n1`, under “10 mM as filed; unlikely as a test dose”, the “Percent Effect” value is -9.274% and -13.96% and -8.495%.

Consider `CN(C)CCOCC1CN(Cc2ccc(F)cc2)Cc2nnn(C)c21.O=C(O)C(F)(F)F.O=C(O)C(F)(F)F` (stereo not drawn), for which the “Percent Effect” value is reported as 3.947%.

Take `C=Cn1ncc(CN2C[C@@H]3CCCN3C[C@H]2Cc2ccccc2)c1C`: the “Percent Effect” value was -1.399%.

`Cn1ccnc1CN1CCN(Cc2noc(C3CC3)n2)CC1`: the “Percent Effect” value was 10.42%.

In the case of `Cc1cc(C(=O)N[C@@H]2CCC[C@@H](N3CCOCC3)[C@@H]2O)no1`, the “Percent Effect” value stood at 7.233%.

On to `CNc1cc(C)nc(C2CN(Cc3ccc(Cl)cn3)CCO2)c1` (stereo not drawn), for which the “Percent Effect” value is listed as 20.7%.

Consider `Cc1n[nH]c(C(=O)NCc2ccnc(OCC(F)(F)F)c2)c1Br`, for which the “Percent Effect” value is -2.803%.

Turning to `Cn1cncc1CN1CCC(O)(Cn2nc(-c3cccs3)oc2=O)CC1.O=C(O)CC(O)(CC(=O)O)C(=O)O`, the “Percent Effect” value was -17.63%.

Turning to `CCc1nccn1CC1CCCN1S(=O)(=O)Cc1ccccc1` (stereo not drawn), the “Percent Effect” value is 3.419%.

In the case of `c1ccc(Cc2nc(C3CC3)nn2-c2ccc3c(c2)OCCO3)nc1`, the “Percent Effect” value (10 mM as filed; unlikely as a test dose) is 32.69% and 40.6%.

Regarding `Cc1cnn(C2CCCN(C(=O)Cc3ccc(C)s3)C2)c1` (stereo not drawn), the “Percent Effect” value is 7.18%.

For `CCOc1ccnc(N2CCN(C(=O)c3c(CC)noc3C)CC2)n1`, the “Percent Effect” value is recorded as -6.802%.

With `c1ccn2c(C3CCCN3Cc3nc(C4CC4)no3)nnc2c1` (stereo not drawn), the “Percent Effect” value is -1.432%.

For `CCOc1ccc(C#N)cc1NCC(=O)NC(=O)Nc1ccccc1`, the “Percent Effect” value is listed as -20.07%.

On to `CN(C)c1ccc(C(=O)N2CCN(CC(O)C(C)(C)C)CC2)nn1` (stereo not drawn), for which the “Percent Effect” value is -6.949%.

For the compound `O=C(Cn1cnc2cc3c(cc21)OCCCO3)NCCc1ccccc1`, where the note is “10 mM as filed; unlikely as a test dose”, the “Percent Effect” value is 3.571% and -13.25% and -3.678%.

Consider `COc1ccc(CN2CCO[C@H]3CN(C(=O)C4CC4)CC[C@H]3C2=O)cc1`, for which the “Percent Effect” value was -7.815%.

For `Cc1ccc(C2(C(=O)NCCCn3cccn3)CCOCC2)cc1`, the “Percent Effect” value (10 mM as filed; unlikely as a test dose) is -25.15% and -19.39%.

Consider `COCC(=O)N1CC(c2ccnc(Nc3ccc(C)cn3)n2)C1`, for which the “Percent Effect” value (10 mM as filed; unlikely as a test dose) is 0.1159% and 3.964% and -12.15%.

As to `COCc1nc(CNC2CCCc3c2cnn3C(C)(C)C)cs1` (stereo not drawn), under “10 mM as filed; unlikely as a test dose”, the “Percent Effect” value is 80.27% and 81.73%.

Regarding `C[C@]1(O)CN(CCO)CC[C@@H]1Oc1cccc(F)c1`, the “Percent Effect” value was 17.57%.

Regarding `Cc1ccc(C2CN(Cc3cccc4[nH]ccc34)CCO2)nc1` (stereo not drawn), the “Percent Effect” value is 9.691%.

As for `CN1CCOC(CNC(=O)CCCOc2ccccc2F)C1` (stereo not drawn), the “Percent Effect” value (10 mM as filed; unlikely as a test dose) is 51.69% and 61.26% and 47.35%.

For the compound `CC(C)C(=O)N1CCCC(c2cncc(Oc3cccnc3)n2)C1` (stereo not drawn), the “Percent Effect” value is recorded as -4.997%.

As for `Cc1ccc(C(C)NC(=O)CNCCn2cccn2)cc1C` (stereo not drawn), the “Percent Effect” value is on record as -5.595%.

Take `Cc1nc(N2CCN(C(=O)c3ccccc3)CC2)c2cnn(C)c2n1`: the “Percent Effect” value is -8.371%.

Turning to `O=C(Nc1ccc(Cl)cc1)c1nn(C2CCS(=O)(=O)C2)c2c1CCCC2` (stereo not drawn), the “Percent Effect” value (10 mM as filed; unlikely as a test dose) is -17.96% and -20.43%.

Take `CCCNCc1ccc(OCc2ccc3c(c2)OCCO3)cc1.Cl`: the “Percent Effect” value (10 mM as filed; unlikely as a test dose) was -30.54% and -21.42%.

For `CC(c1ccncn1)N(C)Cc1cc2cc3c(cc2[nH]c1=O)OCO3` (stereo not drawn), the “Percent Effect” value (10 mM as filed; unlikely as a test dose) is 36.77% and 42.23% and 61.28%.

As for `Cc1nc[nH]c1CN1CCCN(c2nc3ccccc3s2)CC1`, the “Percent Effect” value (10 mM as filed; unlikely as a test dose) is 2.478% and -18.14%.

In the case of `CCN(CC)c1ccc(NC(=O)NCC2CCOC2)cn1` (stereo not drawn), where the note is “10 mM as filed; unlikely as a test dose”, the “Percent Effect” value was -11.53% and -8.697%.

Regarding `CN1C[C@@H](C(=O)N2CCOCC2)[C@@]2(CCc3ccccc3C(=O)N2)C1`, the “Percent Effect” value is -1.963%.

`Cc1nn(C)c(C)c1C1CCCN1c1ncnc2sccc12` (stereo not drawn): the “Percent Effect” value is on record as -0.7353%.

As for `NC(=O)C1CN(c2ccc3cc(Br)ccc3n2)CCO1` (stereo not drawn), for the setting “10 mM as filed; unlikely as a test dose”, the “Percent Effect” value is 80.55% and 85.86%.

In the case of `c1ccc2oc(CN3CCCC3Cn3cncn3)nc2c1` (stereo not drawn), the “Percent Effect” value is 3.888%.

As for `COc1ccc(CN2Cc3[nH]nc(C(=O)N(C)C)c3C2)cc1`, the “Percent Effect” value was 11.47%.

As for `CC[C@@H](C)[C@@H](N)C(=O)Nc1cccc(-c2cnc(N(C)CCO)nc2)c1`, the “Percent Effect” value was determined as 4.657%.

With `Cc1ccncc1CN1CCOCC1c1[nH]ncc1C` (stereo not drawn), the “Percent Effect” value was -4.491%.

As for `Cc1cc(OCC(O)c2nc3c([nH]2)CC(C)(C)CNC3=O)ccc1Cl` (stereo not drawn), the “Percent Effect” value turned out to be 5.403%.

For `COc1ccc2cc(C3CN(C(=O)CCNC(C)=O)CCO3)ccc2c1` (stereo not drawn), the “Percent Effect” value (10 mM as filed; unlikely as a test dose) is 97.44% and 100.2% and 98.47%.

Regarding `COc1cc(F)c(NCc2nc3ccccc3n2C)cc1OC`, the “Percent Effect” value (10 mM as filed; unlikely as a test dose) is 61.41% and 85.71% and 92.05%.

Consider `CC(=O)N1CC(c2ccnc(Nc3ccc(C)cn3)n2)C1`, for which the “Percent Effect” value (10 mM as filed; unlikely as a test dose) is 15.77% and 8.208% and 11.03%.

`Cc1ccc(CN2CCC3(CC2)CCN(C(=O)c2cccn2C)C3)cc1.O=C(O)C(F)(F)F`: the “Percent Effect” value is -1.664%.

`Cl.Cl.O=C([C@H]1CCCN1)N1CC2(CCNCC2)c2cc(Cl)ccc21`: the “Percent Effect” value is 12.41%.

Take `CC(C)OCCCN(Cc1ccncc1)Cc1cc(F)cc(F)c1.Cl`: the “Percent Effect” value is listed as 11.64%.

For `Cc1nc(-c2nc(C(=O)NC3CC3)c3ccccn23)cn1C(C)C`, the “Percent Effect” value (10 mM as filed; unlikely as a test dose) was 58.89% and 55% and 41.86%.

For `Nc1nc2c(c3c1C(=O)NC3=O)CCCC2`, for the setting “10 mM as filed; unlikely as a test dose”, the “Percent Effect” value is -19.96% and -21.28%.

Turning to `COCCN(C(=O)c1ccccn1)c1nc2c(s1)CCc1c-2cnn1C`, the “Percent Effect” value (10 mM as filed; unlikely as a test dose) is 80.83% and 57.64% and 71.31%.

Turning to `O=C(c1ccc(C2CCCO2)s1)N1CCOCC1` (stereo not drawn), the “Percent Effect” value (10 mM as filed; unlikely as a test dose) was -24.05% and -11.59%.

Consider `O=C(c1cccnc1)N1Cc2ccccc2OCC1Cn1ccnc1` (stereo not drawn), for which the “Percent Effect” value was -1.384%.

Turning to `Cc1cccc(NC(=O)c2sccc2C)n1`, the “Percent Effect” value is 7.103%.

Turning to `N#Cc1cc(NC(=O)c2ccccc2)ccc1N1CCC(O)CC1`, the “Percent Effect” value came out at -10.71%.

For `COCCC(=O)N[C@H]1CN(c2nc(C)c3c(n2)CCCC3)C[C@@H]1C1CC1`, the “Percent Effect” value (10 mM as filed; unlikely as a test dose) was 37.56% and 25.17%.

As to `CN(C)CC1CSCCCN1C(=O)c1ccc(-c2ccccc2)cc1` (stereo not drawn), the “Percent Effect” value is on record as 11.37%.

As to `CC(CCc1ccccc1)N1CCC(C(=O)Nc2cnccn2)CC1` (stereo not drawn), the “Percent Effect” value is on record as -2.997%.

Regarding `O=C(Nc1cccnc1)C1Cc2nc(-c3ccsc3)sc2N1CC1CC1.O=C(O)C(F)(F)F` (stereo not drawn), the “Percent Effect” value (10 mM as filed; unlikely as a test dose) is 89.12% and 90.39% and 85.39%.

Turning to `Cc1cnccc1-n1nc(C(C)C)nc1CCN(C)S(C)(=O)=O`, the “Percent Effect” value (10 mM as filed; unlikely as a test dose) was -20.65% and -22.07%.

On to `COc1cccc(-c2ncc(CN3C[C@@H]4CC[C@H](C3)N(C)C4=O)s2)c1`, for which the “Percent Effect” value (10 mM as filed; unlikely as a test dose) is 84.86% and 76.95%.

Take `CCn1ccc(C(=O)N(C)Cc2cnn(-c3cccc(OC)c3)c2)n1`: the “Percent Effect” value (10 mM as filed; unlikely as a test dose) was -38.3% and -41.56%.

Take `Cc1cs/c(=N/C(=O)c2csc(NCC(C)C)n2)[nH]1`: under “10 mM as filed; unlikely as a test dose”, the “Percent Effect” value was -15.12% and -26.88%.

Turning to `CN1CCn2nc(-c3nc4ccccc4n3C)cc2C1`, under “10 mM as filed; unlikely as a test dose”, the “Percent Effect” value is 21.76% and 43.98%.

For the compound `O=C1[C@H]2CN(S(=O)(=O)C3CC3)C[C@H]2CN1CC1CC1`, the “Percent Effect” value is 4.506%.

Regarding `CC(CN1CCC(CCO)CC1)n1cnc2ccccc21` (stereo not drawn), the “Percent Effect” value (10 mM as filed; unlikely as a test dose) was -16.85% and -31%.

With `COc1cc(CCC(=O)N2CCC(c3cc4ncc(C)nc4[nH]3)C2)on1` (stereo not drawn), the “Percent Effect” value amounted to 3.144%.

As to `Cc1cnn(CC2CCCCN2Cc2nc(C)c3ccccc3n2)c1` (stereo not drawn), the “Percent Effect” value (10 mM as filed; unlikely as a test dose) is 35.56% and 21.88% and 27.76%.

For the compound `COc1ccc(C(C(=O)O)N2CCC(Cn3cccn3)CC2)cc1F` (stereo not drawn), the “Percent Effect” value (10 mM as filed; unlikely as a test dose) was -7.781% and -11.29%.

On to `CCCNC(=O)c1cc(C2CCCN(Cc3ccccn3)C2)no1` (stereo not drawn), for which the “Percent Effect” value was 2.586%.

As to `COc1cccc(Nc2nc(C3CCCNC3)c3sc(C)c(C)n23)c1.Cl` (stereo not drawn), the “Percent Effect” value (10 mM as filed; unlikely as a test dose) was 4.856% and 5.657% and 12.75%.

As to `CC(C)(O)CN1CCN(C(=O)COCc2ccccc2Cl)CC1`, under “10 mM as filed; unlikely as a test dose”, the “Percent Effect” value is 71.26% and 47.5% and 53.2%.

As to `OCC1CCCN1c1cc(N2CCc3ccccc3C2)ncn1` (stereo not drawn), the “Percent Effect” value is reported as 3.468%.

Turning to `NC(=O)c1nc2c(s1)CCN(C(=O)Nc1ccccc1)CC2`, the “Percent Effect” value worked out at 13.34%.

For `COc1ccccc1CNC(Cc1cccs1)c1nc(C)cs1.Cl` (stereo not drawn), the “Percent Effect” value was -2.216%.

`O=C(CC1CC1)N1Cc2nccn2CC(Cn2ncccc2=O)C1` (stereo not drawn): the “Percent Effect” value is 1.18%.

With `CC1COCCN1C(=O)COc1cccc(Oc2ccccn2)c1` (stereo not drawn), the “Percent Effect” value (10 mM as filed; unlikely as a test dose) was -6.319% and -6.647% and 2.396%.

`Cc1ccc(CN2C[C@@H]3COC[C@H](C(=O)N4CCCCO4)[C@@H]3C2)o1.O=C(O)C(F)(F)F`: the “Percent Effect” value (10 mM as filed; unlikely as a test dose) was -11.42% and -12.39% and -13.97%.

As for `CC(C)(C)c1ncc(C(=O)NCCSc2ccccn2)c(O)n1`, the “Percent Effect” value (10 mM as filed; unlikely as a test dose) was 98% and 98.19%.

As to `Cc1cc(C(=O)N2CCc3nnc(N)cc3C2)c(C)n1-c1cccnc1`, the “Percent Effect” value (10 mM as filed; unlikely as a test dose) was -13.69% and -18.44% and -9.069%.

With `CC(C)(C)n1ncc2c(=O)n(CC(=O)NCc3ccccc3)cnc21`, the “Percent Effect” value (10 mM as filed; unlikely as a test dose) is 92.95% and 84.04%.

With `COCc1cnc2n1CCN(C(=O)c1ocnc1C)C2C` (stereo not drawn), the “Percent Effect” value is listed as 4.866%.

Take `C[C@@H]1CN(Cc2ccccn2)C[C@]12CCN(Cc1cccnc1)C2=O.O=C(O)C(F)(F)F.O=C(O)C(F)(F)F.O=C(O)C(F)(F)F`: the “Percent Effect” value is listed as -3.791%.
